# Screens (PubChem)
# Hits are enriched below; roughly 3.9% of the tested compounds scored in any of these assays.
# Vc quorum ag = quorum light induction in luxS cqsA deficient V. cholerae; V. cholerae BH1578 lux reporter, luminescence, 6 h; activation, % at 18.7 µM; hit rate 0.16% among 350,000; in the data active means activation mostly above about 9.7%, no sharp cut-off; inconclusive means no clear call, values can overlap the other calls; inactive means mostly below about 3.7%
# MazF activator = activators of E. coli MazEF toxin-antitoxin RNase | P0AE70 | FAM/BHQ RNA-DNA oligo cleavage fluorescence, 5 h | activation, % at 20 µM | hit rate 0.32% among 350,000 | AID 504720; in the data active means activation above about 50%
# Autofluor counter = counter-screen for toxin protease inhibitors: compound fluorescence | compound autofluorescence counterscreen, microsphere flow cytometry; stronger effect = higher value | fluorescence intensity (test concentration not listed) | hit rate 3.1% among 360,000 | AID 624483; in the data active means fluorescence intensity above about 16000; inconclusive means no clear call, values can overlap the other calls
# BoNT F protease = inhibitors of Botulinum neurotoxin F light chain protease | AID 588497 | inhibition, % at 10 µM | Multiplex microsphere protease cleavage assay, flow cytometry | hit rate 0.22% among 360,000; in the data active means inhibition above about 35%, passing the limit was not always enough; inconclusive means no clear call, values can overlap the other calls
# BoNT A protease = inhibitors of Botulinum neurotoxin A light chain protease | multiplex microsphere protease substrate cleavage, flow cytometry | inhibition, % at 10 µM | hit rate 0.17% among 360,000 | AID 588499
# Anthrax LF prot = inhibitors of Bacillus anthracis lethal factor protease; P15917; multiplex microsphere protease cleavage assay, LF; inhibition, % at 10 µM; hit rate 0.12% among 360,000; AID 588501
# Target sequence (P15917 whole entry, looked up): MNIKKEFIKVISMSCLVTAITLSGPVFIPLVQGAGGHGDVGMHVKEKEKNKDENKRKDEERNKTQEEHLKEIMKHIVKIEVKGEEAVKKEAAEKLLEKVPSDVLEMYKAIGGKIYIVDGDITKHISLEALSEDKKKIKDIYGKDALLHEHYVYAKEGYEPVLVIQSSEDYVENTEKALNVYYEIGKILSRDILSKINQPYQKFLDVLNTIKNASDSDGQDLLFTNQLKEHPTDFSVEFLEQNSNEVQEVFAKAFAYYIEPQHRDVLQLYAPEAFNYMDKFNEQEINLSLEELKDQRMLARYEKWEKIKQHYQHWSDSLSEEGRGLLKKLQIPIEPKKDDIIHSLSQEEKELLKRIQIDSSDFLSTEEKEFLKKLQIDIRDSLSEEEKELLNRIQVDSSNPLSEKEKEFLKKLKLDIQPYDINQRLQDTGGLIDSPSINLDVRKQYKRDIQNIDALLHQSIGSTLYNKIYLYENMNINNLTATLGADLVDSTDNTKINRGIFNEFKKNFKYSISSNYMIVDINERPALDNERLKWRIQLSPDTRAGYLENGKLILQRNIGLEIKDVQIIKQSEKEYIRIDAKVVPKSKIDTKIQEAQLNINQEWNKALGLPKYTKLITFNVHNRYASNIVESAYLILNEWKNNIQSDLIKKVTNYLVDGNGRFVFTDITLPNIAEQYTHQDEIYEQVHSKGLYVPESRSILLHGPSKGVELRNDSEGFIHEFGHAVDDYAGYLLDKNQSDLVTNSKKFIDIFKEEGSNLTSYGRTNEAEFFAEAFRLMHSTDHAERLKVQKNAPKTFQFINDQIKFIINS
# A number is an active result; – = inactive; ? = inconclusive; · = no result shown; ! = not confirmed by another sample. Unless noted, no stated cut-off is given here; in the data, active means inhibition above about 30%; inconclusive means no clear call, values can overlap the other calls; inactive means below that.
SMILES,Vc quorum ag,MazF activator,Autofluor counter,BoNT F protease,BoNT A protease,Anthrax LF prot
CCn1c(C)nc2c(=O)oc3ccccc3c21,–,–,21816,–,–,–
Oc1ccc(Cl)cc1CNc1ccc(Br)cn1,–,–,23615,–,–,–
Cc1cc(NC(=O)c2nn(C)c(C)c2Br)no1,–,–,–,–,–,–
CCC1(CC)Cc2ccccc2-c2nc(NCCO)[nH]c(=O)c21,–,–,20997,–,–,–
CCOC(=O)c1c(C)[nH]c(C)c1S(=O)(=O)N(C)CC(=O)Nc1cccc(C)c1,–,–,–,–,–,–
COc1cccc(-n2c(O)c(C=NCc3ccccn3)c3ccccc3c2=O)c1,–,–,–,?,–,–
Cc1c(NC(=O)C(C)Sc2ccc3ccccc3n2)c(=O)n(-c2ccccc2)n1C (stereo not given),–,–,–,–,–,–
CCn1c(CNC(=O)c2ccco2)nnc1SCC(=O)Nc1cc(C)c(C)cc1Br,–,–,22252,–,?,–
CCn1c(SC/C=C/c2ccccc2)nnc1-c1cnccn1,–,–,21032,–,–,–
COc1ccc(Cn2c3ccc(OC)cc3c3nc4ccccc4nc32)cc1,–,65.3,–,–,–,–
Cc1ccc(NC(=O)c2cc(S(=O)(=O)N3CCC4(CC3)OCCO4)ccc2F)cc1,–,–,22105,–,–,–
CCn1c(CSc2nc(C)cc(C)n2)nnc1SCC(=O)Nc1nc(-c2ccccc2)cs1,–,–,16261,–,–,–
O=C(O)CCC(=O)NCc1c(Cl)cccc1Sc1ccc(Cl)cc1,–,–,–,–,–,–
CCCCCC(=O)N1CCN(CCN=CC2=C(O)CC(c3cccs3)CC2=O)CC1 (stereo not given),–,–,19021!,–,–,–
O=C(Nc1ccc2c(c1)OCO2)c1cnc2n(c1=O)CCS2,–,–,22821,–,–,–
Cc1cc(OCC(=O)Nc2cnn(CCCC(=O)O)c2)ccc1Cl,–,–,–,–,–,–
CCCNS(=O)(=O)c1ccc(OCC(=O)N2CCCC2)cc1,–,–,–,–,–,–
COc1ccccc1-n1cnnc1SC(C)C(=O)Nc1cccc([N+](=O)[O-])c1 (stereo not given),–,–,–,–,–,–
Cc1ccc(-n2c(SCC(=O)OC(C)C)nnc2-c2ccncc2)cc1,–,–,–,–,–,–
O=c1c2ccccc2nnn1CSc1nc2ccccc2c(=O)n1CCCO,–,–,–,–,–,–
Cc1ccc(CCNC(=O)C2CCCN(C(=O)N(C)C)C2)cc1 (stereo not given),–,–,25529,–,–,–
Cc1nn(C)c2nc(-c3cccs3)cc(C(F)(F)F)c12,–,–,–,–,–,–
CCOc1ccccc1-n1c(=S)sc2c(=O)n(-c3ccccc3)c(=S)[nH]c21,–,–,–,–,–,–
Cc1cc(C)c2nc(-c3ccccn3)cc(C(=O)n3cccn3)c2c1,–,–,–,–,–,–
Cc1nonc1NC(=O)CSc1nc(C2CCCCC2)nc2ccccc12,–,–,–,–,–,–
SMILES,Vc quorum ag,MazF activator,Autofluor counter,BoNT F protease,BoNT A protease,Anthrax LF prot
C/C(CC(=O)NC1CCCCC1)=N\NC(=O)COc1ccc(C)cc1Br,–,–,–,–,–,–
CN1CCN(C(=O)c2ccc(NS(=O)(=O)c3cccc([N+](=O)[O-])c3)cc2)CC1,–,–,–,–,–,–
CCc1ccccc1OCc1nc2ccc(S(=O)(=O)N3CCOCC3)cc2[nH]1,–,–,–,–,–,–
COC(=O)c1cc(NC(=O)COC(=O)C2COc3ccccc3O2)cc(C(=O)OC)c1 (stereo not given),–,–,–,–,–,–
COc1cc(/C=N/N2CCN(c3ccccc3OC)CC2)ccc1OC(C)=O,–,–,–,?,–,42.2
CN1CCN(C(=O)CCc2nnc3ccc(N4CCC5(CC4)OCCO5)nn23)CC1,–,–,–,–,–,–
CCOc1cccc(CNC2CN3CCC2CC3)c1 (stereo not given),–,–,16409,–,?,–
COC(=O)c1sccc1-c1ccc(C(=O)Nc2cccnc2)o1,–,–,21993,–,–,–
CCc1ccc(-c2c(C)sc(NC(C)=O)c2C(N)=O)cc1,–,–,22107,–,–,–
